The whole screen tested about 360,000 compounds, of which about 3,100 (0.86%) were called active.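 How the source made its calls: active means inhibition or corrected inhibition above about 18%, plus a signal ratio from 0.5 to 1.5 (limit read from the data, passing the limit was not always enough); inactive means the rest.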 The sample as a whole holds a higher share of actives than the screen did.

Drawing on PubChem BioAssay AID602438 (Sanford-Burnham Center for Chemical Genomics, 2012), this text covers inhibition for 89 molecules.

Chain of Neuropilin-1 (Homo sapiens) (O14786 whole entry, looked up): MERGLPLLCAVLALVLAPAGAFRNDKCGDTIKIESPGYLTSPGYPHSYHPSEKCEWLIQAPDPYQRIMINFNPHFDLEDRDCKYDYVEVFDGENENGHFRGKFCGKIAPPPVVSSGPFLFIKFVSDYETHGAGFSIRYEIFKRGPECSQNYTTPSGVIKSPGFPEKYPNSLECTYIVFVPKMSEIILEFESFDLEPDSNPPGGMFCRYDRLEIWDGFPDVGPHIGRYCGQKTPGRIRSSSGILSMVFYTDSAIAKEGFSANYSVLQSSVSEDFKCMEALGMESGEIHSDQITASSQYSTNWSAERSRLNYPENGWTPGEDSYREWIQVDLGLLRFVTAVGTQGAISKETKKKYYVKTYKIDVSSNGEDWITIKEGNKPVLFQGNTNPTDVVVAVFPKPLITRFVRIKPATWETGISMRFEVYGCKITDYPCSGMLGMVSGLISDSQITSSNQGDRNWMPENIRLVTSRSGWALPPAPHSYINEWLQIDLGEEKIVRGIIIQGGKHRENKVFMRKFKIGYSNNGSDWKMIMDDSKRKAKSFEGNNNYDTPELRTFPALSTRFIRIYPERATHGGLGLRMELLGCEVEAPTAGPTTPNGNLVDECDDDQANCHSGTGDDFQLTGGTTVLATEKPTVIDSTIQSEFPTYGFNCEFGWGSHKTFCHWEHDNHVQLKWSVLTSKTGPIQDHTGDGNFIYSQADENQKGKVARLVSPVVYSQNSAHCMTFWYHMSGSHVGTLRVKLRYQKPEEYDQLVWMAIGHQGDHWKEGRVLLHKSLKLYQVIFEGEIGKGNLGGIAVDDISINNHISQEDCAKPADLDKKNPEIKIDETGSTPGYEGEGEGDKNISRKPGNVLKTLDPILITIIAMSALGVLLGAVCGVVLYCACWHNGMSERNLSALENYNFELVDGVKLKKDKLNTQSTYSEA

The experiment concerns the target Neuropilin-1 (Homo sapiens) (UniProt O14786). Description: modulators of CendR peptide binding to NRP-1, primary screen, biochemical, fluorescence polarization, uHTS (AID 602438). The conditions noted are these: FAM-RPARPAR peptide binding to NRP-1, fluorescence polarization; at 25 µM; hits give high values.
Turning to `Cc1coc2c1c(C)cc1oc(=O)c(CC(=O)NCC(=O)N[C@H](C(=O)O)C(C)C)c(C)c12`, the inhibition is -3.3% (inactive).

With `COc1cccc(N(C(=O)CNC(=O)c2ccco2)C(C(=O)NC2CCCCC2)c2cccnc2)c1` (centres undefined), the inhibition is 5.7% (inactive).

Consider `CCc1ccccc1NC(=O)CN(C)S(=O)(=O)c1ccc2c(c1)c(=O)n(C)c(=O)n2C`, for which the inhibition was 7.6% (inactive).

On to `O=C(c1ccc(F)cc1)C1CCN(Cc2cn[nH]c2-c2ccccc2)CC1`, for which the inhibition is -10.4% (inactive).

For `Cc1ccc(CC2CC(=O)N(c3nc(C)cc(C)n3)C2=O)cc1` (centres undefined), the inhibition was 13.2% (inactive).

With `CCOC(=O)c1cc2cc(C)ccc2[nH]1`, the inhibition was 1.1% (inactive).

Regarding `CC1(C)S[C@@H]2[C@H](NC(=O)COc3ccccc3)C(=O)N2C1C(=O)OCc1ccccc1` (some centres undefined), the inhibition was 26.2% (active).

As to `COc1ccc(C(=O)COC(=O)c2ccc([N+](=O)[O-])s2)cc1OC`, the inhibition is 24.3% (active).

For the molecule `CCOC(=O)C1=C(c2ccccc2)NC(=O)NC1c1cc(OC)c(OC)cc1OC` (centres undefined), the inhibition is -1.4% (inactive).

For the molecule `COc1ccc(CN(C)C(C)C(=O)NC2CCCc3ccccc32)cc1` (centres undefined), the inhibition was -9.8% (inactive).

In the case of `O=C(CNC(=O)c1n[nH]c2ccccc12)Nc1cc(Cl)ccc1Cl`, the inhibition was 3.5% (inactive).

As to `CC(Oc1cc2oc(=O)c3c(c2cc1Cl)CCCC3)C(=O)NCc1ccncc1` (centres undefined), the inhibition was -1.5% (inactive).

In the case of `Cc1cccc(C(=O)Nc2ccccc2C(=O)NCc2cccnc2)c1`, the inhibition was 3.7% (inactive).

Take `CC(OC(=O)c1ccc([N+](=O)[O-])cc1)C(=O)NCC1CCCCC1` (centres undefined): the inhibition is 23.5% (active).

Consider `O=C(/C=N/O)Nc1ccccc1`, for which the inhibition was 3.7% (inactive).

In the case of `CC1C(=O)N(Cc2ccccc2)c2ccccc2N1C(=O)c1ccccc1` (centres undefined), the inhibition is 1.5% (inactive).

For the molecule `Cc1cc(/C=N/NC(N)=O)c(C)n1C1CCCCC1`, the inhibition is -11.5% (inactive).

For the molecule `CCN(CC)C(=O)c1nc[nH]c1C(=O)N(C)Cc1ccccc1`, the inhibition is 29.2% (active).

On to `CCOC(=O)CSc1nccc(N(C)C)c1C#N`, for which the inhibition was 25.2% (active).

As to `CCOc1ccc(NC(=O)CC(Cc2ccc(Cl)cc2)C(=O)O)cc1` (centres undefined), the inhibition was 1.1% (inactive).

For the molecule `CCOC(=O)C1(C)CCCN(C(=O)c2cccc(Cl)c2)C1` (centres undefined), the inhibition was 20% (active).

As for `CN(CC(=O)NCCc1ccc(S(N)(=O)=O)cc1)CC(=O)Nc1ccc(F)c(F)c1F`, the inhibition was 7.4% (inactive).

For the molecule `COc1ccc(OC)c(S(=O)(=O)Nc2c(C)nn(C)c2C)c1`, the inhibition is 16.5% (active).

On to `O=C(CP(=O)(c1ccccc1)c1ccccc1)N1CCOCC1`, for which the inhibition is 12.2% (inactive).

`Cc1ccccc1C(=O)N1CCC(C(=O)Oc2ccc(C#N)cc2)CC1`: the inhibition was -0.1% (inactive).

In the case of `Cc1ccc(-c2nc(CS(=O)CC(=O)N3CCN(c4ncccn4)CC3)c(C)o2)cc1` (centres undefined), the inhibition was -11.2% (inactive).

`CC1CCCC(N2CCN(C(=O)c3ccc(F)cc3)CC2)C1` (centres undefined): the inhibition is 1.1% (inactive).

With `C/C(N)=C(\C#N)C(=O)NCCc1ccccn1`, the inhibition is -1.8% (inactive).

`O=C(Cc1ccccc1Cl)N1CCOCC1`: the inhibition is 45.9% (active).

Turning to `CCc1nc2c(OCc3ccc(C(F)(F)F)cc3)cccn2c1N(C)C(=O)CC(C)C`, the inhibition is 22.7% (active).

For the molecule `COc1ccccc1OCCC(=O)OCC(=O)NCc1ccccc1`, the inhibition is 31.3% (active).

Turning to `Nc1nc2c(Br)ccc(Br)c2cc1C(=O)NCCc1ccccc1`, the inhibition is 6.1% (inactive).

Regarding `CCCCCNC(=O)c1cccnc1SCC(=O)Nc1ccccc1OC`, the inhibition was -0.3% (inactive).

For the molecule `CCOC(=O)C1(O)CC(C)=NN1C(=O)c1cccc(Br)c1` (centres undefined), the inhibition is 26.7% (active).

As for `Nn1c(SCC(=O)NC2CCCC2)nnc1-c1ccccc1F`, the inhibition was 6.4% (inactive).

For `O=C(O)c1ccc(NS(=O)(=O)c2ccc3c(c2)C(=O)c2cc(S(=O)(=O)Nc4ccc(C(=O)O)cc4)ccc2-3)cc1`, the inhibition is -59.7% (inactive).

Consider `CC(=O)Nc1cccc(NC(=O)CSc2nccn2Cc2ccc(F)cc2)c1`, for which the inhibition was 0.6% (inactive).

For the molecule `S=c1[nH]nc(Nc2ccccc2)s1`, the inhibition is 0.6% (inactive).

As to `CCCOc1ccc(/C(O)=C2/C(=O)C(=O)N(CCN(C)C)C2c2ccc(OC)c(OC)c2)cc1` (centres undefined), the inhibition was 1.7% (inactive).

For `COc1cccc(CNC(=O)[C@@H]2CCCN2C(=O)[C@@H]2CCCN2C(=O)c2ccccc2)c1`, the inhibition was -6.2% (inactive).

For `O=C(CS(=O)(=O)c1ccc(C(F)(F)F)cn1)NNC(=O)c1ccccc1`, the inhibition is -6.4% (inactive).

Regarding `O=C(c1cccc(F)c1)N1CCN(c2ccc([N+](=O)[O-])c(N3CCCCC3)c2)CC1`, the inhibition is 44.3% (active).

On to `Cc1nonc1NC(=O)c1oc2ccccc2c1C`, for which the inhibition is 7.8% (inactive).

Turning to `Cc1cc(C)c(S(=O)(=O)N2CCCC2CNC(=O)c2ccc3c(c2)OCO3)c(C)c1` (centres undefined), the inhibition is -6.7% (inactive).

As to `O=C(O)C1CCCN1C1=NS(=O)(=O)c2ccccc21` (centres undefined), the inhibition was 9.6% (inactive).

For `O=C1CCC(Cc2ccccc2)N1` (centres undefined), the inhibition was -7% (inactive).

As for `COCC(=O)Nc1cc(C(=O)OC)cc(C(=O)OC)c1`, the inhibition was 5.2% (inactive).

For `COc1ccc(C2CC(c3cccs3)=NN2C(=O)CSc2nnc(N)s2)cc1OC` (centres undefined), the inhibition is 0.7% (inactive).

Take `Cc1cc(C)c(S(=O)(=O)N2C=CC(C(F)(F)F)=NCC2)c(C)c1`: the inhibition was 3.5% (inactive).

For `O=C(c1cccc(F)c1)N1CCN(c2ccc([N+](=O)[O-])c3cccnc23)CC1`, the inhibition is -12.9% (inactive).

As to `C=C(C)C1CC=C(C)/C(=N\NC(=O)CNc2ccccc2OC)C1` (centres undefined), the inhibition was 20.9% (active).

For `CC1=NN(C(=O)c2ccccc2Br)C(O)(c2cccnc2)C1` (centres undefined), the inhibition was -1.7% (inactive).

For the molecule `CCCOc1ccc(CNC(=O)C2CCN(c3nn4c(=O)cc(C)nc4s3)CC2)cc1`, the inhibition is -7.5% (inactive).

`COC(C[C@@H](O)C[C@H](O)[C@H](C)OCc1ccccc1)OC`: the inhibition is -8.8% (inactive).

On to `CCOc1ccc(-c2nc(C)sc2CC(=O)O)cc1`, for which the inhibition is 0.2% (inactive).

For the molecule `CCOC(=O)c1ccc(NC(=S)N2CCN(c3ccccn3)CC2)cc1`, the inhibition is 11.2% (inactive).

With `Cc1ccc(C(=O)COC(=O)c2cccc(N3C(=O)c4c(C)nc5ccccc5c4C3=O)c2)cc1C`, the inhibition was -9.4% (inactive).

Take `CCOC(=O)C1=CC[C@@H](c2ccccc2)N(S(=O)(=O)c2ccc(C)cc2)[C@H]1c1cccc(OC)c1`: the inhibition was 26% (active).

`CN(C)c1ccc(Nc2c3c4c(cccc4n(C)c2=O)C(=O)c2ccccc2-3)cc1`: the inhibition was 28.9% (active).

`COc1cc(C2c3cc4c(cc3C(O)C3COC(=O)C23)OCO4)cc(OC)c1OC` (centres undefined): the inhibition was -3.6% (inactive).

Consider `O=C(N/N=C/c1ccc(Br)o1)c1cncc(Br)c1`, for which the inhibition is 2.7% (inactive).

For `O=C1c2ccccc2C(O)N1Cc1ccccc1` (centres undefined), the inhibition is -0.3% (inactive).

Turning to `Cc1ccc(OCC(=O)N2CCN(C(=O)c3cccnc3)CC2)cc1`, the inhibition is 6.1% (inactive).

In the case of `CCN(CC(=O)Nc1c(F)cccc1F)C(=O)c1cnc(C)cn1`, the inhibition is 3.1% (inactive).

For the molecule `CN=C(c1ccccc1)c1c(C)cccc1C`, the inhibition was 1.9% (inactive).

Regarding `COC(=O)Nc1nc2ccc(Sc3ccccc3)cc2[nH]1`, the inhibition is -0.3% (inactive).

Consider `CCCNC(=O)c1onc(CSc2ccc(F)cc2)c1C(=O)NC(C)C`, for which the inhibition is 5.5% (inactive).

For the molecule `CC(=O)NC(CC(=O)Nc1nc(-c2ccccc2)c(C(C)=O)s1)c1ccccc1` (centres undefined), the inhibition was -4.6% (inactive).

Turning to `COC(=O)C1[C@H]2SC(C)(C)C(C(=O)OC)N2C(=O)N1Cc1nc2ccccc2s1` (some centres undefined), the inhibition is 4.5% (inactive).

Consider `CCC(=O)c1cn(CCOc2ccccc2OC)c2ccccc12`, for which the inhibition is -7% (inactive).

Turning to `Cc1ccn2c(c1)nc(=O)c1cc(S(=O)(=O)N3CCC(C)CC3)ccc12`, the inhibition was -3.9% (inactive).

`CN(Cc1ccccc1)C(=O)C1CCCN(c2ncnc3c2nc2n3CCCCC2)C1` (centres undefined): the inhibition is 10% (inactive).

`O=C(CC1SC(=Nc2ccccc2F)N(CCN2CCOCC2)C1=O)Nc1ccc(F)cc1F` (centres undefined): the inhibition was -6.8% (inactive).

On to `Nc1nc(SCc2ccc([N+](=O)[O-])cc2)c2ncn(C3OC(CO)C(O)C3O)c2n1` (centres undefined), for which the inhibition is -20.4% (inactive).

As for `Cc1cc(C(=O)Nc2ccc(C)c(S(=O)(=O)N3CCOCC3)c2)c2ccccc2n1`, the inhibition was -3.5% (inactive).

Regarding `COc1ccc(Cl)cc1S(=O)(=O)N1CCN(CC(=O)C(C)(C)C)CC1`, the inhibition was 21.7% (active).

As for `Cc1cccc(NS(=O)(=O)c2cc(Cl)ccc2Cl)n1`, the inhibition is 7.9% (inactive).

`CC(C)(C)c1cc(=O)n2c(nc3ccccc32)[nH]1`: the inhibition is 3.4% (inactive).

In the case of `COC(=O)c1cc(NC(=O)CN2CCN(C(C)=O)CC2)cc(C(=O)OC)c1`, the inhibition is 3% (inactive).

On to `COc1ccc(CC(=O)OC(C)C(=O)Nc2ccc(S(N)(=O)=O)cc2)cc1` (centres undefined), for which the inhibition was -4.6% (inactive).

For `COc1ccc(-c2c(C)cc3oc(=O)cc(-c4ccccc4)c3c2C)cc1C=O`, the inhibition was 34.1% (active).

Consider `Cc1ccc(C)c(N(CC(=O)NCc2ccco2)C(=O)CCC(=O)Nc2ccccn2)c1`, for which the inhibition was -4.5% (inactive).

Consider `CCCCn1nnnc1C(c1ccccc1)N1CCN(c2ccccc2OC)CC1` (centres undefined), for which the inhibition was -6.7% (inactive).

For `Cc1ccc(S(=O)(=O)N2CCC(=O)N([C@H](COCc3ccccc3)C(C)C)CC2)cc1`, the inhibition was -3.6% (inactive).

As for `CCCCN(C)CCNC(=O)C1CCCN(S(=O)(=O)c2cccc3nsnc23)C1` (centres undefined), the inhibition is -1.2% (inactive).

Turning to `Cc1ccc(NC2CCCN(C(=O)CCc3cn[nH]c3)C2)cc1C` (centres undefined), the inhibition is 5.4% (inactive).

With `O=C(/C=C/Nc1ccccc1)c1cnc(-c2ccccc2)s1`, the inhibition is 5.7% (inactive).

With `Cc1ccc2c(c1)C1CN(C)CCC1N2C(=O)c1ccccc1NS(=O)(=O)c1ccc(F)cc1C` (centres undefined), the inhibition was 37.9% (active).

Take `Cn1c(CCC(=O)Nc2ccccc2F)nnc1SCC(=O)Nc1ccccc1Cl`: the inhibition is -3.9% (inactive).

Broadly, the inhibition is the relative decrease from the control value, in per cent.
